Screening data from PubChem BioAssay.
Most compounds without a hit are left out; they make up all but 11% or so of the library.
12-hLO inh: qHTS Assay for Inhibitors of 12-hLO (12-human lipoxygenase) | purified 12-hLO, xylenol orange hydroperoxide absorbance | Potency, µM (series often up to 57.1 µM), for the others: at the highest dose activity change, negative = inhibition, hits mostly inhibitors | 0.12% of 150,000 active; further: potency means the concentration at half of the fitted maximal effect; nearly all actives have a fitted effect of over 55% in size
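Purified human 12hLO (150 nM), preincubated 15 min with compound, then 40 uM arachidonic acid for 30 min, room temperature, Hepes pH 7.0 with 0.01% Triton X-100. Hydroperoxide detected by ferrous iron/xylenol orange; 573/405 nm absorbance ratio gives reaction progress.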
PNC inhibitor: High Content Assay for Compounds that inhibit the Assembly of the Perinucleolar Compartment | PC3M PTB-GFP, PNC prevalence imaging, 16 h; active compounds read low | activity change (PNC), negative = inhibition, % at 10 µM | 3.1% of 140,000 active;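 active means readout at or below -70, meaning at least 70% loss of cells showing the perinucleolar compartment, a nuclear body marking cancer cells; inconclusive means readout between -30 and a set limit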;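 further: plate controls were DMSO wells for no effect and camptothecin positive control wells for full effect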
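PC3M cells stably expressing PTB-GFP, 750–1000 cells/well, treated 16 h at 37 °C with compound (23 nl of library stock), in duplicate. After paraformaldehyde fixation and Hoechst stain, imaged at 20x; PNC prevalence scored by image analysis.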
IMPase Li cell: qHTS Assay for Identifying the Cell-Membrane Permeable IMPase Inhibitors: Potentiation with Lithium | CHO-M1 cells, IP1 TR-FRET (IP-One), carbachol + lithium | Potency, µM (highest dose often 59.4 µM), without a hit: at the highest dose activity, negative = IMPase inhibition, hits mostly inhibitors | 0.35% of 210,000 active;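 further: IP1 builds up when IMPase is blocked and the TR-FRET signal falls; potency means the concentration at half of the fitted maximal effect; plate controls were basal vehicle for no effect and high inhibitor control for full effect; nearly all actives have a fitted effect of over 50% in size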
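CHO cells stably expressing M1 receptor (2000/well, cultured 16–30 h) treated 30 min at 37C with compound plus low lithium. Cytosolic IP1 by TR-FRET (665/620 ratio and 620 channel) after 10 min lysis; AC50 by Hill fit.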
HPGD block: qHTS Assay for Inhibitors of HPGD (15-Hydroxyprostaglandin Dehydrogenase); Potency, µM, inactives show top-dose activity change, negative = inhibition, actives largely listed as inhibitors; 15-hydroxyprostaglandin dehydrogenase [NAD(+)] (Homo sapiens), P15428; 4.3% of 150,000 active; AID 894, 2007; purified HPGD, NADH fluorescence kinetic, PGE2 substrate; active means well fitted inhibition curve with a large enough effect, not every such curve was filed as active; inconclusive means small, poorly fitted or top-dose-only effect, or another doubt; inactive means no such curve, though single readings can be large or run the other way; further: potency means the concentration at half of the fitted maximal effect
Target sequence (P15428 whole entry, looked up): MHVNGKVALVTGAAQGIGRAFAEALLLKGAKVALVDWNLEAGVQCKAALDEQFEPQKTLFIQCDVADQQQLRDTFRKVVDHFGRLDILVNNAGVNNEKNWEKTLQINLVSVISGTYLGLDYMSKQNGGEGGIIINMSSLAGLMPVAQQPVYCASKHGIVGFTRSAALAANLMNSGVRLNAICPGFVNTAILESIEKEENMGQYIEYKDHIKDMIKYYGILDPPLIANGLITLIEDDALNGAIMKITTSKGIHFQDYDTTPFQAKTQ
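NADH formation kinetics: reaction with 30 uM PGE2 and 1 mM NAD+ (final), 20 nM enzyme, Tris-HCl pH 8 with Tween 20, after 15 min compound preincubation at room temperature. Fluorescence change, last versus first of five reads.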
IMPase inh: qHTS Assay for Identifying the Cell-Membrane Permeable IMPase Inhibitors; Inositol monophosphatase 1 (Rattus norvegicus), P97697; CHO-M1 cells, IP1 accumulation, HTRF TR-FRET ratio; inhibition (IP1 accumulation), % at 46.1 µM; 120,000 tested, under 10 active; AID 901, 2007; active means well fitted curve in the direction sought with a large enough effect in the signal ratio, not every such curve was filed as active; inconclusive means small, poorly fitted or top-dose-only effect, or a change in a side signal; inactive means no such curve, though single readings can be large or run the other way; the % refers to the signal ratio;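 further: cells stimulated with carbachol in lithium chloride buffer; plate controls were DMSO basal wells for no effect and reference inhibitor wells for full effect; higher means more IMPase inhibition seen as more IP1 and lower FRET ratio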
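In this qHTS, compounds (final up to 46 uM) act on CHO-M1 cells that are then activated through the M1 receptor with carbachol, in pH 7.4 buffer containing 50 mM LiCl, for 30 min. IP1 accumulation is quantified by the IP-One immunoassay.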
ALDH1A1 inh: qHTS Assay for Inhibitors of Aldehyde Dehydrogenase 1 (ALDH1A1); Aldehyde dehydrogenase 1A1 (Homo sapiens), P00352; Purified ALDH1A1, NADH fluorescence, propionaldehyde substrate; Potency, µM (doses to about 75.3 µM), inactives show at the highest dose activity, negative = inhibition, hits mostly inhibitors; 7.3% of 220,000 active; AID 1030, 2008; active means well fitted inhibition curve with a large enough effect, not every such curve was filed as active; inconclusive means small, poorly fitted or top-dose-only effect, or another doubt; inactive means no such curve, though single readings can be large or run the other way;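 further: potency means the concentration at half of the fitted maximal effect; plate controls were no enzyme wells and a reference inhibitor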
Target sequence (P00352 whole entry, looked up): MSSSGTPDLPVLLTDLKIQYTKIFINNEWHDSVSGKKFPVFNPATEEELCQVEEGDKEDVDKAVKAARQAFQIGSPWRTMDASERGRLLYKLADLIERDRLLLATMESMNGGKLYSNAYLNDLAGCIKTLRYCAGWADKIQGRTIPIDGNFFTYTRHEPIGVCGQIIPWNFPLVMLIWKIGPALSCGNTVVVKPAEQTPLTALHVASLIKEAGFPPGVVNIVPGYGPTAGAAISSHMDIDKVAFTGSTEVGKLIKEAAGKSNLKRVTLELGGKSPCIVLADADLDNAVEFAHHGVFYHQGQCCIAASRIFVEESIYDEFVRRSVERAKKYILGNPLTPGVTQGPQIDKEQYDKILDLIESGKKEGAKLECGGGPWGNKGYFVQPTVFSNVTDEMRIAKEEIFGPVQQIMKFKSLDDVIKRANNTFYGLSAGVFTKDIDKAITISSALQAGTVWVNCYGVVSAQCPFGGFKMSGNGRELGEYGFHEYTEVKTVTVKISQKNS
The depositor's hits bear a star; ? = inconclusive; / = no result shown; [ ] = dose if it differs, or a comment. Unless noted, the call rests on the fitted dose curve; in most records, active means well fitted curve in the direction sought with a large enough effect; inconclusive means small, poorly fitted or top-dose-only effect, or another doubt; inactive means no such curve, though single readings can be large; an effect the other way counts as inactive or inconclusive. Unless noted, on the % scale 0 is the no-effect control and ±100 the full control effect.

SMILES | 12-hLO inh | PNC inhibitor | IMPase Li cell | HPGD block | IMPase inh | ALDH1A1 inh
N[C@@H](Cn1cc(I)c(=O)n(Cc2ccc(C(=O)O)cc2)c1=O)C(=O)O | -4% | / | 2% | 0% | -7 | 0%
Cc1cccc2sc(NNC(=O)C3COc4ccccc4O3)nc12 (stereo unspecified) | -7% | ? | 9% | 28µM* | / | -4%
Cc1ccc(S(=O)(=O)N(C)CC(=O)N2CCN(C(=O)c3ccco3)CC2)cc1 | 6% | 3 | 1%[38.3 µM] | -4% | 4 | ?
C=CC1=C2C=C(C3CC3)N(C3CCCCC3)C=C2C(=O)C(C)(OC(=O)c2ccco2)C1=O (stereo unspecified) | -1%[11.4 µM] | / | 0% | -2% | / | 1%[13.5 µM]
Cc1nc(C/C(=N\Nc2ccccc2)c2ccc(O)cc2O)cs1 | / | / | 6% | / | / | 3.2µM*
CCN1CCCC1CN(Cc1cc2ccc(C)cc2[nH]c1=O)C(=S)Nc1ccc(OC)cc1OC (stereo unspecified) | -12% | -24 | 12% | -16% | -2 | 20µM*
COC(=O)[C@@]1(Cc2ccccc2)[C@H]2c3cc(C(=O)N4CCCC4)n(Cc4nc5ccccc5[nH]4)c3C[C@H]2CN1C(=O)c1ccccc1 | 0% | / | 9% | -11% | / | -4%
CC(=O)N1CCN(c2ccc([N+](=O)[O-])c(-n3nc(C)cc3C)c2)CC1 | -6% | 20 | -1% | -3% | / | -2%
CC(=O)c1ccc(OC2OCCOC2Oc2ccc(C(C)=O)cc2)cc1 (stereo unspecified) | 3% | -4 | 11% | -2% | 16 | 9%
Cc1ccc(-n2nnnc2-c2cnc(-c3cccnc3)nc2C(F)(F)F)cc1 | -5% | -3 | 26%[38.3 µM] | -1% | 4 | 8%
O=C(NCc1cccs1)C12CC3CC(CC(C3)C1)C2 | / | / | -5% | / | / | -5%
CCC(Oc1ccccc1F)C(=O)Nc1c(C(=O)c2ccccc2)oc2ccccc12 (stereo unspecified) | / | / | / | / | 2 | /
O=C(NC(O)C(=O)c1cccs1)c1cccnc1 (stereo unspecified) | -6% | ? | -11%[38.3 µM] | -18% | -2 | 10µM*
CN(CC(=O)Nc1ccc(F)cc1)C(=O)CSc1nc2ncc(Cl)cc2[nH]1 | / | / | 2% | / | / | 13%
NC(N)=NC(N)=Nc1ccc(S(N)(=O)=O)cc1 | 0%[11.4 µM] | / | 0% | -1% | / | 4%[13.5 µM]
O=C(NCc1ccco1)c1cnn2c1NC(c1ccccc1)CC2C(F)(F)F (stereo unspecified) | -3% | ? | 25%[38.3 µM] | 28µM* | 7 | -4%
COc1cc(Cl)c(S(=O)(=O)N2CCCC2)cc1Cl | / | / | 4% | / | / | -2%
CCOC(=O)c1sc(N)c(C(=O)Nc2ccccc2)c1C | / | / | 6% | / | / | 11µM*
COc1ccc(Nc2c([N+](=O)[O-])ccc3c2=NC2(CCCCC2)N=3)cc1 | / | / | 50% | / | / | 7.1µM*
CC(C)(C)c1ccc(/C([O-])=C(/C(=S)NCc2ccco2)[n+]2ccccc2)cc1 | -20% | 34 | ? | -22% | ? | 10µM*
CCN1C(=O)/C(=C/C=C2/CCCN2C)OC1=S | / | / | 11% | / | / | 2.8µM*
[N-]=[N+]=CC(=O)CCCN1C(=O)c2ccccc2C1=O | 4% | -27 | -9%[38.3 µM] | -10% | 4 | 10µM*
O=C(O)CCC/C=C\C/C=C\C=C\[C@@H](O)C/C=C\CCCCCO | -2% | / | -1% | -2% | / | -7%
Fc1ccc(Cc2nnc(-c3cccs3)o2)cc1 | 3% | -14 | 10% | ? | -10 | -1%
COC(CNC(=O)c1ccc(N2CCC3(CC2)OCCO3)c([N+](=O)[O-])c1)OC | -2% | 30 | 2% | -16% | -1 | 28µM*
SMILES | 12-hLO inh | PNC inhibitor | IMPase Li cell | HPGD block | IMPase inh | ALDH1A1 inh
N=c1nc(N2CCCCC2)cc(N)n1O | 0% | -115* | 4% | -5% | 5 | -5%
O=C1c2ccccc2C(=O)N1CSc1nnnn1-c1ccccc1 | 1% | -12 | -8%[38.3 µM] | 2% | -4 | ?
Cc1oc2c(c1C(=O)N1CCC(C)CC1)C(=O)c1ccccc1C2=O | 0% | -12 | 6% | -2% | / | ?
CCOC(=O)Cc1nnc(NC(=O)CSc2nnc3c4ccccc4n(C(C)C)c3n2)s1 | -2% | -17 | ? | ? | ? | 28µM*
CCNc1c([N+](=O)[O-])c(=O)oc2ccccc12 | / | / | -13% | / | / | 18µM*
COCC1=C2c3ccccc3[C@H](C[N+](=O)[O-])C(C(=O)OC)(C(=O)OC)CC2C2C(=O)N(c3ccccc3)C(=O)C2C1 (stereo partly specified) | 5% | / | 3% | -10% | / | 10%
Cc1ccc(OCc2nn3c(-c4ccco4)nnc3s2)cc1 | -6% | 13 | / | / | 1 | -12%
COCC(=O)N1CCC[C@@]2(CCN(c3ccccc3)C2)C1 | 1% | / | 9% | -9% | / | -9%
Cc1ccnc(NS(=O)(=O)c2ccc(NC(=O)c3ccc(S(=O)(=O)N4CCCC4)cc3)cc2)n1 | / | / | -4% | / | / | ?
O=C(O)CCCC(=O)Nc1ccc(Cl)c(Cl)c1 | -3% | 36 | 4%[38.3 µM] | -4% | 1 | -2%
COCC1=C2c3ccccc3[C@@H]3CNC(=O)C3(C(=O)OC)C[C@@H]2n2c(=O)n(-c3ccccc3)c(=O)n2C1 (stereo partly specified) | 2% | / | 7% | -17% | / | 0%
COc1ccc(N(CC(=O)Nc2cc(C)ccc2C)S(=O)(=O)c2ccc(OC)c(OC)c2)cc1 | / | / | / | / | -8 | /
COCOc1cc(OC)ccc1C(=O)/C=C\c1ccc2c(c1)OCO2 | / | / | / | / | / | -17%[13.5 µM]
C=CCNC(=O)CCCOc1ccc(C)cc1 | -1% | 21 | -5%[38.3 µM] | 7.1µM* | 5 | 6%
CCn1c(CNC(=O)c2cccs2)n[nH]c1=S | -1% | -109* | 0% | -12% | / | ?
C=CCOC(=O)C1=C(C)Nc2nnnn2C1c1ccc(OC)cc1OC (stereo unspecified) | 2% | 58 | 1%[38.3 µM] | -5% | -9 | ?
N#CC(c1ccc(Cl)nn1)c1ccccc1Cl (stereo unspecified) | 8% | 8 | 2%[38.3 µM] | -12% | 5 | 4µM*
O=C(CSc1nc2c([nH]c3ccccc32)c(=O)n1-c1cccc(Cl)c1)N1CCOCC1 | -2% | 39 | 11% | -18% | 5 | 3%
CCCN(CC1CC1)C(=O)CSc1ncnc2sc(C)c(C)c12 | 5% | -8 | 41%[38.3 µM] | 28µM* | 6 | -13%
Cc1ccc(NC(=O)C(OC(=O)c2ccc(O)cc2)c2ccccc2)cc1Cl (stereo unspecified) | 1% | ? | 15% | -9% | / | ?
